This is an account of results in the supplement of paper PMC10600219.

SMILES strings stand for the structures. Counter-ions that a name gives are not always drawn. In all, about 2,800 compounds were measured (“cell viability relative to vehicle”: median about 1.1, lowest 2% from about 0.19 on). The sample holds the lowest values, similar compounds and a random draw of the others, so the mix is not that of the screen.

For this assay, the system named is NCI-H2228 parental. In words: cell viability relative to vehicle (fraction of vehicle); NCI-H2228 is an ALK-positive lung cancer line and DTP means drug-tolerant persister; higher = less growth inhibition. Particulars: 100 nM; treatment time 6 days. In a few lines:
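Parental NCI-H2228 cells and drug-tolerant persister cells (made with 1000 nM of a targeted drug for 13 days) were seeded in 384-well plates. The next day, the 3114-agent TargetMol anti-cancer compound library was added at 100 nM, with DMSO as vehicle. After 6 days, ATP was read with the CellTiter-Glo 3D Cell Viability Assay. Each value is cell viability relative to vehicle-treated cells.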
For `FC(F)(F)c1ccccc1-c1nc(NCc2cccs2)c2ccccc2n1`, the cell viability is 1.04.

For the molecule `CC(CCc1ccccn1)(CCc1ccccn1)C(=O)c1ccccc1` [JAK2 Inhibitor V], the cell viability is 1.08.

`COc1cc2ncnc(Nc3ccc(Oc4ccccc4)cc3C)c2cc1OC`: the cell viability was 0.96.

With `CCc1ccc(-c2nc(CSCC(=O)NCCc3ccccc3)c(C)o2)cc1`, the cell viability was found to be 1.1.

In the case of `COc1cc(N(C)C)cc(CN(C)CCc2ccc([N+](=O)[O-])cc2)c1O` [CDC25 Phosphatase Inhibitor I], the cell viability was found to be 1.05.

In the case of `O=C(O[C@@H]1Cc2c(O)cc(O)cc2O[C@H]1c1cc(O)c(O)c(O)c1)c1cc(O)c(O)c(O)c1` [(-)-Gallocatechin gallate], the cell viability is 1.07.

On to `O=C1NCCSc2c1sc1ccc(O)cc21`, for which the cell viability was found to be 1.05.

Consider `Cc1csc(-c2nnc(Nc3ccc(Oc4ncccc4-c4ccnc(N)n4)cc3)c3ccccc23)c1`, for which the cell viability was determined as 0.143.

Turning to `C[C@@H]1CCCCCCCCCCCCC(=O)C1` [Muscone], the cell viability was 1.13.

For `CC(NC(=O)C(Cc1ccccc1)NC(=O)OCc1ccccc1)C(=O)CF` (stereo not drawn), the cell viability worked out at 1.1.

`COC[C@H](NC(=O)c1cnc(C)s1)C(=O)N[C@@H](COC)C(=O)N[C@@H](Cc1ccccc1)C(=O)[C@@]1(C)CO1` [Oprozomib]: the cell viability was 0.176.

On to `CC(=O)NC(Cc1ccccc1)C(=O)O` (stereo not drawn) [Afalanine], for which the cell viability is 1.04.

Regarding `Cn1c(=O)c(Oc2ccc(F)cc2F)cc2cnc(NC(CCO)CCO)nc21` [Pamapimod], the cell viability was determined as 1.05.

For `C[C@@H]1CC[C@@]2(NC1)O[C@H]1C[C@H]3[C@@H]4CC=C5C[C@@H](O[C@@H]6O[C@H](CO)[C@H](O)[C@H](O[C@@H]7O[C@H](CO)[C@@H](O)[C@H](O)[C@H]7O)[C@H]6O[C@@H]6O[C@@H](C)[C@H](O)[C@@H](O)[C@H]6O)CC[C@]5(C)[C@H]4CC[C@]3(C)[C@H]1[C@@H]2C` [Solasonine], the cell viability was determined as 1.1.

Regarding `Cn1cc(-c2cc3c(N4CCN(c5ncc([C@@](C)(N)c6ccc(F)cc6)cn5)CC4)ncnn3c2)cn1` [Avapritinib], the cell viability was 0.846.

With `CC(C)C[C@H](NC(=O)CNC(=O)c1cc(Cl)ccc1Cl)B1OC(=O)C(CC(=O)O)(CC(=O)O)O1`, the cell viability was 0.106.

Regarding `CCCC(C)NC(=O)c1ccc(Cl)c(Cl)c1` (stereo not drawn), the cell viability is 1.06.

On to `CC(C)C[C@H](NC(=O)CNC(=O)c1cc(Cl)ccc1Cl)B(O)O` [Ixazomib], for which the cell viability was 0.121.

Take `C[C@H](NC(=O)CNC(=O)c1cccc(Cl)c1)c1ccccc1`: the cell viability turned out to be 1.09.

On to `CCNC(=O)Nc1ccc(-c2nc(N3CCOC[C@@H]3C)c3c(n2)C(C)(C)S(=O)(=O)C3)cc1`, for which the cell viability amounted to 0.547.

Regarding `CCn1nc(C2CCN(C(=O)CCO)CC2)nc1-c1cnc(N)c(-c2nnc(C(C)(C)C)o2)n1`, the cell viability was found to be 1.04.

With `COc1cc(OCc2cccc(-c3ccccc3)c2C)cc(OC)c1CN1CCCC[C@H]1C(=O)O` [PD-1/PD-L1 inhibitor 1], the cell viability was 1.09.

With `Nc1n[nH]c2cc(-c3ccc(=O)n(Cc4cccc(Cl)c4)c3)ccc12`, the cell viability was determined as 1.

For `Cc1cc(-n2cccc2)c(S(C)(=O)=O)cc1C(=O)N=C(N)N` [Eniporide], the cell viability came out at 1.24.

As to `Nc1nccc(Oc2ccc3c(C(=O)Nc4cccc(C(F)(F)F)c4)cccc3c2)n1`, the cell viability was 1.15.

In the case of `C=C1CCC[C@]2(C)C[C@]3(O)OC(=O)C(C)=C3C[C@@H]12` [Atractylenolide III], the cell viability is 1.1.

Regarding `COc1nccnc1NS(=O)(=O)c1ccc(NC(=O)/C=C/c2ccc([N+](=O)[O-])s2)cc1` [Necrosulfonamide], the cell viability came out at 1.13.

As for `O=C(COCC(=O)N1CCN(C(c2ccccc2)c2ccccc2)CC1)Nc1ccc(Cl)cc1C(=O)O` [TM5275 sodium], the cell viability was 0.996.

In the case of `NCCC(=O)O` [beta-Alanine], the cell viability was 1.24.

As for `CC(C)S(=O)(=O)c1ccc2nccc(Nc3ccc4scnc4c3)c2c1`, the cell viability was 1.08.

Consider `Nc1nc(=O)c2c([nH]1)NC[C@H](CNc1ccc(C(=O)N[C@@H](CCC(=O)O)C(=O)O)cc1)N2C=O` [Calcium Levofolinate], for which the cell viability was found to be 1.15.

`Nc1nc2[nH]cc(CCc3ccc(C(=O)N[C@@H](CCC(=O)O)C(=O)O)cc3)c2c(=O)[nH]1` [Pemetrexed Disodium Hydrate]: the cell viability is 0.187.

Turning to `Cc1ccc2nc(N)[nH]c(=O)c2c1Sc1ccncc1` [Nolatrexed], the cell viability is 1.04.

As to `COc1c2c(cc3c1-c1c(cc4c(c1OC)OCO4)C[C@H](C)[C@H](C)C3)OCO2` [Schisandrin C], the cell viability was determined as 0.951.

Take `N#CC(=Cc1cc(Cl)cc(Cl)c1)c1cccnc1`: the cell viability stood at 1.14.

For the molecule `CCN(CC)CCOc1ccc(Nc2nc(-c3ccccc3NC(=O)CCN3CCN(C)CC3)nc3ccccc23)cc1`, the cell viability amounted to 1.15.

On to `CC(C)Oc1ccc(C(=O)N[C@H](CNC(=O)CN(C)C)Cc2ccc(-c3cn4cccc([C@H](C)O)c4n3)cc2)cc1Cl`, for which the cell viability is 0.15.

As to `COc1ccc(-c2cc(=O)c3c(O)cc(O[C@@H]4O[C@H](CO[C@@H]5O[C@@H](C)[C@H](O)[C@@H](O)[C@H]5O)[C@@H](O)[C@H](O)[C@H]4O)cc3o2)cc1` [Linarin], the cell viability was determined as 1.02.

As for `NC(=O)c1[nH]cnc1N` [4-Amino-5-imidazolecarboxamide], the cell viability is 1.23.

As for `CCn1cc(-c2cccc(C(F)(F)F)c2)c2sc(C(=N)NC3CCS(=O)(=O)CC3)cc2c1=O`, the cell viability is 1.1.

`CC(C)C[C@H](NC(=O)[C@H](CCc1ccccc1)NC(=O)CN1CCOCC1)C(=O)N[C@@H](Cc1ccccc1)C(=O)N[C@@H](CC(C)C)C(=O)[C@@]1(C)CO1` [Carfilzomib]: the cell viability stood at 0.0349.

Regarding `CC(C)c1nc(CN(C)C(=O)N[C@@H](CCN2CCOCC2)C(=O)N[C@H](CC[C@H](Cc2ccccc2)NC(=O)OCc2cncs2)Cc2ccccc2)cs1` [Cobicistat], the cell viability came out at 1.14.

Regarding `COc1ccc(C[C@H](NC(=O)[C@H](C)NC(=O)CN2CCOCC2)C(=O)N[C@@H](Cc2ccccc2)C(=O)C2(C)CO2)cc1` (stereo in doubt), the cell viability worked out at 0.878.

`CC(=O)OC(CC(C)C1=C2C[C@H](O)C3[C@@]4(C)CCC(=O)C(C)(C)C4CC[C@]3(C)[C@@]2(C)CC1)C1OC1(C)C` (stereo partly drawn) [Alisol B 23-acetate]: the cell viability worked out at 0.99.

For the molecule `CC(C)C[C@H](NC(=O)[C@@H](O)[C@H](N)Cc1ccccc1)C(=O)O` [Bestatin hydrochloride], the cell viability was determined as 1.16.

Take `CC(C)C[C@H](NC(=O)[C@H](Cc1ccccc1)NC(=O)c1cnccn1)B(O)O` [Bortezomib]: the cell viability stood at 0.067.

Regarding `CC(C)C[C@H](NC(=O)[C@@H](NC(=O)c1cccc(-c2ccccc2)n1)[C@@H](C)O)B(O)O` [Delanzomib], the cell viability is 0.096.

As to `CNC(=O)[C@H](Cc1ccccc1)NC(=O)[C@H](CC(C)C)[C@H](CSc1cccs1)C(=O)NO` [Batimastat], the cell viability was determined as 1.08.

Regarding `CC(C)C[C@H](NC(=O)[C@@H](O)[C@H](N)Cc1ccccc1)C(=O)O` [Ubenimex], the cell viability is 1.08.

With `CCCOc1ccc(/C=C2\SC(=O)NC2=O)cc1`, the cell viability was 1.11.

For `CCn1c(=Cc2cccc[n+]2CC)sc(=C2Sc3ccccc3N2C)c1=O`, the cell viability is 1.04.

Take `COc1ccc(/C=C/c2cc(O)cc(O[C@@H]3O[C@H](CO)[C@@H](O)[C@H](O)[C@H]3O)c2)cc1O` [Rhaponiticin]: the cell viability was 1.11.

`CC(C)=CCC[C@](C)(O[C@@H]1O[C@H](CO)[C@@H](O)[C@H](O)[C@H]1O)[C@H]1CC[C@]2(C)[C@@H]1[C@H](O)C[C@@H]1[C@@]3(C)CC[C@H](O)C(C)(C)[C@@H]3[C@@H](O)C[C@]12C` [Ginsenoside F1]: the cell viability was found to be 1.1.

On to `C=C1CC[C@@H]2[C@](C)(CO[C@@H]3O[C@H](CO)[C@@H](O)[C@H](O)[C@H]3O)CCC[C@@]2(C)[C@@H]1CCC1=CCOC1=O` [Neoandrographolide], for which the cell viability came out at 1.08.

`O=C1N[C@@H](Cc2c[nH]c3ccccc23)C(=O)N2CCC[C@@H]12` [Brevianamide F]: the cell viability was found to be 1.05.

In the case of `Nc1nc(O)c2[nH]nnc2n1` [8-Azaguanine], the cell viability came out at 0.571.

Consider `COc1ccc(CNc2nc(N3CCC[C@H]3CO)ncc2C(=O)NCc2ncccn2)cc1Cl` [Avanafil], for which the cell viability turned out to be 0.966.

Regarding `CCc1cnn2c(NCc3ccc[n+]([O-])c3)cc(N3CCCC[C@H]3CCO)nc12` [Dinaciclib], the cell viability was found to be 0.118.

Turning to `O=C1C[C@@H](c2ccc(O)c(O)c2)Oc2cc(O)cc(O)c21` [Eriodictyol], the cell viability stood at 1.04.

Regarding `N#Cc1cnc(Nc2cc(NC[C@H]3CNCCO3)c(C(F)(F)F)cn2)cn1`, the cell viability stood at 1.07.

Turning to `COc1cccc(OCCCN)c1-c1cc(Nc2cnc(C#N)cn2)n[nH]1` [Prexasertib dihydrochloride], the cell viability came to 0.169.

`Cc1cc(O)c(C(=O)CCC(C)C)c(=O)o1` [Pogostone]: the cell viability amounted to 1.04.

With `O=C(NCc1ccc(S(=O)(=O)c2cc(F)cc(F)c2)cc1)c1ccc2nccn2c1`, the cell viability was 0.117.

Regarding `Cc1ccc(S(=O)(=O)Cc2nc(-c3ccc(C(=O)NCc4cccnc4)cc3)oc2C)cc1`, the cell viability came out at 0.875.

Regarding `O=S(=O)(c1ccc(Cl)cc1)N1CCN(c2ccnc3cc(Cl)ccc23)CC1`, the cell viability turned out to be 1.08.

Regarding `CCCCCCCCCCCCCCOc1ccc(C(=O)O)o1`, the cell viability was 1.05.

Regarding `O=C(NCCN1CCOCC1)Nc1ccc(C(=O)/C=C/c2cccc(N3CCOCC3)n2)cc1`, the cell viability was found to be 1.09.

`CC(=O)c1cnc2ccc(-c3cc(Cl)c(O)c(Cl)c3)nc2c1N[C@H]1CC[C@H](CN(C)C)CC1`: the cell viability stood at 0.657.

As for `O=C(NCCCNc1nc(Nc2cccc(CN3CCOCC3)c2)ncc1C1CC1)C1CCC1`, the cell viability stood at 0.937.

For the molecule `CC(=O)Nc1ccn([C@@H]2O[C@H](CO)[C@@H](O)[C@H]2O)c(=O)n1` [N4-Acetylcytidine], the cell viability came to 1.06.

In the case of `Nc1ccn([C@@H]2O[C@H](CO)[C@@H](O)[C@@H]2O)c(=O)n1` [Cytarabine], the cell viability stood at 0.12.

For the molecule `CCCC(CCC)C(=O)Nc1ccn([C@@H]2O[C@H](CO)[C@@H](O)C2(F)F)c(=O)n1`, the cell viability was 1.12.

Turning to `Nc1ccn([C@@H]2O[C@H](CO)[C@@H](O)C2(F)F)c(=O)n1` [Gemcitabine HCl], the cell viability was 0.121.

For the molecule `C[C@H](NP(=O)(OC[C@H]1O[C@@H](n2ccc(N)nc2=O)C(F)(F)[C@@H]1O)Oc1ccccc1)C(=O)OCc1ccccc1` (stereo partly drawn) [Acelarin], the cell viability is 0.135.

On to `Nc1ccn([C@@H]2O[C@H](CO)[C@@H](O)C2(F)F)c(=O)n1` [Gemcitabine], for which the cell viability was found to be 0.0956.

As for `Nc1ccn([C@@H]2O[C@H](CO)[C@@H](O)[C@H]2O)c(=O)n1` [Cytidine], the cell viability came to 0.915.

`Nc1ccn([C@@H]2CS[C@H](CO)O2)c(=O)n1` [Lamivudine]: the cell viability amounted to 1.21.

On to `Nc1ccn([C@H]2C[C@H](O)[C@@H](CO)O2)c(=O)n1` [2'-Deoxycytidine monohydrate], for which the cell viability was 1.07.
